NTMT1 inhibitor: inhibitors of human N-terminal methyltransferase NTMT1 | NTMT1 MTase-Glo SAH luminescence, purified enzyme | Potency, µM (highest dose often 114 µM), for the others: top-dose activity change, negative = inhibition, actives largely listed as inhibitors | 59,000 tested, 2.5% active;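 note: plate controls were DMSO vehicle for no effect and no enzyme for full effect; nearly all actives have a fitted effect of over 65% in size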
S16 F2sN tox: S16 Schwann cell cytotoxicity. S16 Pmp22-F2sN Schwann cells viability, CellTiter-Glo, 24 h. Potency, µM (highest dose often 57.5 µM), inactives show top-dose activity change, negative = cytotoxicity, most hits filed as cytotoxic. 43,000 tested, 0.48% active. AID 1508642; note: % is set by controls: 0 for no effect and ±100 for the full control effect; nearly all actives have a fitted effect of over 65% in size
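CellTiter-Glo counter-screen, qHTS, 1536-well. Cells: S16(c9) Pmp22-F2sN, 500-1,000/well in DMEM + 10% FBS. Cpd 23 nL pin transfer, 24 h, 37C/5% CO2. Read: luminescence, CCD imager.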
SKOV3 invasion: inhibitors of ovarian cancer cell adhesion and invasion in omental model. 46,000 tested, 0.1% active. Potency, µM (doses to about 45.8 µM), for the others: at the highest dose activity change, negative = inhibition, actives largely listed as inhibitors. SKOV3ip1-GFP adhesion/invasion on 3D omental model, fluorescence;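 note: plate controls were DMSO wells for no effect and tomatine positive control wells for full effect; nearly all actives have a fitted effect of over 65% in size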
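qHTS, 4-pt dose (0.36-46 umol/L); SKOV3ip1-GFP, 1,200 cells/well, no FBS; primary omental fibroblast/mesothelial co-culture 48 h pre-grown; 2 h RT + 16 h 37 C; PBS wash, 4% PFA; GFP count 488/509 nm.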
GALC G270D up: enhancers of human galactocerebrosidase G270D mutant activity in cells; P54803; Potency, µM (highest dose often 57.5 µM), actives largely listed as activators; 145M-Twi-hGALC-G270D cells (Twitcher mouse brain line with human GALC G270D), HMU-beta-Gal fluorescence, 48 h; 45,000 tested, 0.1% active; AID 1159614; note: 0% is about no effect; nearly all actives have a fitted effect of over 65% in size
Target sequence (P54803 whole entry G286D): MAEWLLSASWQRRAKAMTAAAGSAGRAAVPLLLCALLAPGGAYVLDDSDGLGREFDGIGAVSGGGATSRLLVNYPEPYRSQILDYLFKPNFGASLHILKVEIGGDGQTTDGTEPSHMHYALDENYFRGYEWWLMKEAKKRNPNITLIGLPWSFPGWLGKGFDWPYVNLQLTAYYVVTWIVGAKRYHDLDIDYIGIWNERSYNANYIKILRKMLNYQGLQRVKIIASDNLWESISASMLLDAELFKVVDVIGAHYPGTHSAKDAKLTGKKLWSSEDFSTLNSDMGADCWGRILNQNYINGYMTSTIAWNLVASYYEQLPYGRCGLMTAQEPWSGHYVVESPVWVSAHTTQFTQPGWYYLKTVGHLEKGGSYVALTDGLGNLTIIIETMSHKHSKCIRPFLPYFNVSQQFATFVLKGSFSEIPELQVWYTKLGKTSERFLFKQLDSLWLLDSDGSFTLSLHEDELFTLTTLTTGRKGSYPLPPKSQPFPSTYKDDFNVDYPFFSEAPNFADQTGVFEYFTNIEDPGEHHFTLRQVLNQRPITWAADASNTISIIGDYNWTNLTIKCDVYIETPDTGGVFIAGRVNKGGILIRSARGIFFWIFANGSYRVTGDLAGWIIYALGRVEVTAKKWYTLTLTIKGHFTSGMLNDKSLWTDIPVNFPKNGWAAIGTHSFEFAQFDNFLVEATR
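Mutant human GALC (G270D), stably expressed in a Twitcher mouse brain cell line lacking endogenous GALC, is measured in live-treated cells via 6-hexadecanoylamino-4-methylumbelliferyl-β-galactoside hydrolysis (0.1 mM final, pH 5.2) with fluorescent detection.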
PMP22 txn: PMP22 gene transcription modulation; S16 Pmp22-F2sN Schwann cells (luciferase reporters placed in the Pmp22 gene), FLuc/NLuc coincidence luminescence, 24 h; Potency, µM (doses to about 57.5 µM), without a hit: top-dose activity change, negative = inhibition, most hits filed as inhibitors; 43,000 tested, 2% active; AID 1508649; active = clear falling dose curves in both reporters; inconclusive = both reporters move, but less clearly or upward; inactive = either reporter flat; the % is the NLuc reporter signal; note: % is set by controls: 0 for no effect and ±100 for the full control effect
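qHTS, 1536-well. Cells seeded, compounds added by pin tool, 24 h 37C. Nano-Glo reagent 1 (lysis/FLuc), 10 min RT, read; Stop&Glo, 10 min RT, read NLuc.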
pS6 MEF inh: mTORC1 pathway inhibition measured by phospho-rpS6. Tsc2-/- p53-/- MEF, phospho-rpS6 immunofluorescence/PI, 24 h. Potency, µM (doses to about 38.3 µM), without a hit: at the top dose activity change, negative = inhibition, actives largely listed as inhibitors. 44,000 tested, 0.78% active. AID 493208;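 note: plate controls were DMSO for no effect and rapamycin for full effect; nearly all actives have a fitted effect of over 50% in size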
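Plate MEFs (Tsc2-/-, p53-/-, empty vector) in DMEM/10% FBS; after 24 h add compound, incubate 24 h at 37 degree Celsius; fix in PFA/TX-100, block, stain phospho-rpS6 and 10 uM PI; scan at 488 nm; report % positive cells.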
* = called active by the depositor; i = inactive; ? = inconclusive; nt = no result given; ! = repeats disagree; [ ] = remark or other dose. Most compounds without a hit are left out; they make up all but 3.6% or so of the library. Unless noted, calls come from the whole dose curve; as a rule, active = well fitted curve in the direction sought with a large enough effect; inconclusive = small, poorly fitted or top-dose-only effect, or another doubt; inactive = no such curve, though single readings can be large; an effect the other way counts as inactive or inconclusive. Potency is the fitted concentration of half-maximal effect.

SMILES | NTMT1 inhibitor | S16 F2sN tox | SKOV3 invasion | GALC G270D up | PMP22 txn | pS6 MEF inh
C/C=C/C=C/C(O)=C1\C(=O)[C@]2(C)C3C(C(=O)CC/C=C/C)=C(O)C4(C)C1[C@]1(C)O[C@@]4(O)[C@@]3(C)O[C@@]12O | -10%[29.8 µM] | nt | nt | nt | nt | nt
CC1(O)CCC2C(C(=O)O)=COC(OC3OC(CO)C(O)C(O)C3OC(=O)/C=C/c3ccc(O)cc3)C21 (stereo not given) | 11%[29.8 µM] | nt | nt | nt | nt | nt
NC(=O)C1CCN(c2ncc(Br)s2)CC1 | 40µM* | nt | nt | nt | nt | nt
CC(CNc1nc2ccccc2c2nc(-c3ccccc3)nn12)c1ccccc1 (stereo not given) | 12% | 25% | i | 25µM* | 11% | -3%
Cc1ccccc1NC(=O)Cn1c(=O)n(CCCC(=O)NCc2ccc3c(c2)OCO3)c(=O)c2ccccc21 | 89µM* | 2% | i | i | ? | 6%
COc1cccc(C(=O)Nc2ccc(-n3nncc3-c3ccccc3)cc2)c1OC | 56µM* | -17% | -6% | i | -2% | 10%
Cc1ccc2nc(/C(C#N)=C/c3cccc(Br)c3)[nH]c2c1 | ? | ? | -1% | i | ? | 18µM*
COc1ccc(C(Nc2ccccn2)c2ccc3ccc(C)nc3c2O)cc1C (stereo not given) | 11% | ? | i | i | ? | 4%
CN1CCN(C2CCC(n3cc(-c4ccc(Oc5ccccc5)cc4)c4c(N)ncnc43)CC2)CC1 (stereo not given) | 28µM*! | nt | nt | nt | nt | nt
c1ccc(CNc2nc3ccccc3c3nc(-c4ccccc4)nn23)cc1 | -8% | 20% | 1% | i | -16% | -12%
CC1=Nc2cc(C(=O)NCCc3ccc(Cl)cc3)ccc2Sc2ccc(C)cc21 | 9% | ? | -4% | i | 9.5µM* | -16%
COc1cccc(/C=C/C(=O)Nc2ccc3nc(N4CCN(C)CC4)cc(C)c3c2)c1OC | -9% | 32µM* | ? | i | ? | ?
COc1ccc(C(=O)NC(c2ccc(Cl)cc2)c2cc(Cl)c3cccnc3c2O)cc1 (stereo not given) | 13% | 4µM* | 2% | i | ? | 2%
COc1ccc(-n2nc3c(N4CCC(C(=O)NCc5ccccc5C)CC4)nnc(C)c3c2C)cc1 | ? | ? | ? | i | ? | -2%
CCCNC(=O)[C@H]1O[C@@H]1C(=O)N[C@H](C(=O)N1CCC[C@H]1C(=O)OC)C(C)CC (stereo not given in full) | 4% | nt | nt | nt | nt | nt
NC1CCN(c2cnc3c(O)ccc(C(=O)O)c3c2)CC1 | 14% | nt | nt | nt | nt | nt
Cc1ccc2occ(CC(=O)Nc3ccc(Cl)c(C(F)(F)F)c3)c2c1 | 8% | ? | -7% | i | ? | 12µM*
CCCCN(C)CC(O)Cn1cc(/C=C/C(=O)c2ccc(C)cc2)c2ccccc21 (stereo not given) | ? | ? | ? | i | ? | ?
FC(F)(F)c1ccccc1-c1nc(NCc2ccc(-c3ccc(Cl)c(Cl)c3)cc2)c2ccccc2n1 | -8%[57.5 µM] | nt | nt | nt | nt | nt
CC1=CCC(C(C)(C)O[C@@H]2O[C@H](CO[C@@H]3O[C@@H](C)[C@H](O)[C@@H](O)[C@H]3O)[C@@H](O)[C@H](O)[C@H]2O)CC1 (stereo not given in full) | 8%[29.8 µM] | nt | nt | nt | nt | nt
OCc1ccccc1O | 37%[57.5 µM] | nt | nt | i | nt | nt
COc1ccc(/C=C/C(=O)O[C@H]2[C@H](O[C@H]3[C@@H]4C=CO[C@@H](O[C@@H]5O[C@H](CO)[C@@H](O)[C@H](O)[C@H]5O)[C@@H]4[C@@]4(CO)O[C@@H]34)O[C@@H](C)[C@H](O)[C@H]2OC(C)=O)cc1 | 0%[12.6 µM] | nt | nt | nt | nt | nt
CC(C)c1cc2c(N3CCN(C4=NCC(C)(C)S4)CC3)ncnc2s1 | 0%[57.5 µM] | nt | nt | nt | nt | nt
COc1ccc(NS(=O)(=O)c2cc(Br)cc3c2N(C(=O)C2CC2)CC3)cc1OC | ? | -14% | 0% | i | 14µM* | ?
Cc1ccc2cc3cc(C(=O)N4CCN(c5cccc(C(F)(F)F)c5)CC4)sc3nc2c1 | 13% | 10% | i | i | -1% | 2%
SMILES | NTMT1 inhibitor | S16 F2sN tox | SKOV3 invasion | GALC G270D up | PMP22 txn | pS6 MEF inh
COc1ccc(C2CC(=O)c3cc(-c4nc(-c5ccc(Cl)cc5)cs4)c(=O)[nH]c3C2)cc1 (stereo not given) | 7% | 5% | 10% | i | ? | 2%
CC(C)NC(=O)C1CCN(C(=O)c2cc3sccc3n2Cc2ccc(Cl)cc2)CC1 | 11% | ? | -3% | i | 9.5µM* | 1%
COc1ccccc1N1CCN(Cc2cc(COC(C)C)c3cccnc3c2O)CC1 | 2% | 7.1µM* | ? | i | 3.5µM* | 5.8µM*
CCCCNC(=O)c1c(C)oc2ncn(CC(C)C)c(=O)c12 | -8% | ? | 1% | i | 11µM* | -20%
COc1cc(NC(=O)CSc2c3c(nc4ccccc24)CCC3)cc(OC)c1OC | 0% | 30% | -10% | i | ? | ?
Cc1ccc(-c2cc(C(=O)Nc3ccc(S(=O)(=O)Nc4ccc(C#N)cc4)cc3)c3ccccc3n2)cc1C | 11% | nt | nt | nt | nt | nt
Cc1ccc(Nc2nn3c(=O)c4cc5c(cc4nc3s2)OCO5)cc1Cl | -9% | 5% | i | i | 5% | 0%
COc1ccccc1C(=O)NCCc1nc2ccccc2n1CCOc1ccc(C)cc1 | 9% | nt | nt | nt | nt | nt
O=C(c1ccc(Cl)cc1)N1CCN(c2ccnc3cc(Cl)ccc23)CC1 | 8%[57.5 µM] | nt | nt | nt | nt | nt
Cc1ccc(C(C)C)c(OCC(=O)Nc2cc(-c3nc4ccccc4[nH]3)ccc2C)c1 | 2% | ? | -15% | i | ? | 13µM*
CC(Nc1oc(-c2ccc(COc3ccccc3)o2)nc1C#N)c1ccccc1 (stereo not given) | 9% | -8% | ? | i | ? | 15µM*
NC(=O)C1CCN(c2nccc(-c3ccc(Br)cc3)n2)CC1 | 4% | nt | nt | nt | nt | nt
COc1ccccc1N1CCN(C(=O)c2ccc(Nc3nc4ccccc4n4nnnc34)cc2)CC1 | 9% | 3.5µM* | -26% | i | ? | -1%
CC(C)CCNC(=O)c1cccc(Nc2nc3ccccc3n3nnnc23)c1 | 18% | 20µM* | ? | i | 9.5µM* | ?
COc1cc(C(=O)Nc2nc3c(s2)Cc2c(Br)ccc(OC)c2-3)cc(OC)c1OC | 13% | 25µM* | 0% | i | ? | 0%
